# In PubChem BioAssay AID1851 (National Center for Advancing Translational Sciences (NCATS), 2009):
# Hit rate of the full screen: of about 16,000 compounds, about 2,600 (16%) were called active. Inconclusive results (about 20%) are left out. Not all results are given here. A number with no mark means an inactive call. Calls come from the whole dose curve; as a rule, active = well fitted curve in the direction sought with a large enough effect; inconclusive = small, poorly fitted or top-dose-only effect, or effect the other way; inactive = no such curve, though single readings can be large or run the other way.
# Target: Cytochrome P450 2D6 (Homo sapiens) (UniProt P10635)
# Sequence (P10635 whole entry, looked up): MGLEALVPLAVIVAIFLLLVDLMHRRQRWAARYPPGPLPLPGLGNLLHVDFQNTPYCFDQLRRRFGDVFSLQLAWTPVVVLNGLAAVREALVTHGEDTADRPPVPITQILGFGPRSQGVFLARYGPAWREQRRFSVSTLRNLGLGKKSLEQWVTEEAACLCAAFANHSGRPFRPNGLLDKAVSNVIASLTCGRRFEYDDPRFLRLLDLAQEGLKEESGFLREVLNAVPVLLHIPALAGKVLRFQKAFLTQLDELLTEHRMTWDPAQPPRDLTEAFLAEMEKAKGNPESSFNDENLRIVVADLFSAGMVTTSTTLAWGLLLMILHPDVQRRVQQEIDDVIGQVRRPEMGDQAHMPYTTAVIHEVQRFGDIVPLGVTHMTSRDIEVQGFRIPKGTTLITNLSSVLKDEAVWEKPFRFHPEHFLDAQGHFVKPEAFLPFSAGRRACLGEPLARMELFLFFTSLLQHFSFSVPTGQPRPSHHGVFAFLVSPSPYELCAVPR
# Experiment: Cytochrome panel assay with activity outcomes
# Settings: recombinant CYP, pro-luciferin dealkylation, luminescence, p450-cyp2d6; series mostly up to 57.1 µM
# % is set by controls: 0 for no effect and ±100 for the full control effect.
SMILES,AC50,"activity, negative = inhibition"
CCOc1c2ccc(C(=O)NCc3ccccc3OC)cc2nn1CC,inactive,
CS(=O)(=O)N1CCC2(CCCN(c3ccncc3)C2)CC1,inactive,
CCCc1nc2sc3ccccc3c(=O)c2c(=O)n1CCOC,inactive,
COc1ccc(NC(=O)CSc2nncn2C)c([N+](=O)[O-])c1,inactive,
CCCCn1c(SCc2c(C)noc2C)nc2cc(S(N)(=O)=O)ccc21,inactive,
CNCCC=C1c2ccccc2C=Cc2ccccc21,5.01 µM (active),
Cc1cc(C)cc(N(C(=O)c2ccccn2)C(C(=O)NC2CCCCC2)c2cccs2)c1 (configuration not stated),inactive,
O=C(OCC#CCSc1nnc(-c2cccc3ccccc23)o1)c1ccco1,inactive,
Cc1cc(N)n(-c2ccccc2)n1,inactive,
CC(=O)OC[C@@H]1O[C@H](C/C=N\OC[C@@H](C)[C@H](OCc2ccccc2)C(C)C)C=C[C@@H]1OC(C)=O,,-1.74% [at 11.4 µM]
Fc1ccc(CN(C2=NCCN2)c2c(Cl)cccc2Cl)cc1,1.26 µM (active),
COc1ccc(Cc2nc3ccc(S(=O)(=O)N4CCOCC4)cc3[nH]2)cc1OC,inactive,
Cc1ccc(-n2nc3c(c2NC(=O)c2cccs2)CSC3)cc1,inactive,
CNNCc1ccc(C(=O)NC(C)C)cc1,inactive,
O=S(=O)(O)c1nc2ccccc2n1Cc1ccccc1,inactive,
COCCn1c(=O)c(-c2ccc(F)cc2)nc2cnc(Oc3ccccc3)nc21,inactive,
CN(C)Cc1ccccc1-c1cc(N(C)C)ncn1,1.26 µM (active),
O=C1c2cccc3cccc(c23)C(=O)N1CC1CCN(CC(O)COc2ccc3ccccc3c2)CC1 (configuration not stated),0.708 µM (active),
Cc1ccc2nc(Nc3nc(-c4ccccc4)cc(=O)[nH]3)nc(C)c2c1,inactive,
COC(=O)C1CSC(C(=O)OC)N1C(=O)Nc1ccccc1 (configuration not stated),inactive,
COCC(=O)N1CCC2(CC1)CCN(C(c1ccccc1)c1ccccc1)CC2,12.6 µM (active),

SMILES,AC50,"activity, negative = inhibition"
CC(=O)O[C@@H](C)C[N+](C)(C)C,inactive,
CCOC(=O)N/N=C(/C)c1ccc([N+](=O)[O-])o1,inactive,
O=C1CC(c2ccc(F)cc2)Cc2nc(NCC3CCCO3)ncc21 (configuration not stated),inactive,
COCCn1c(=O)c(-c2cccs2)nc2cnc(Oc3ccc(OC)cc3)nc21,inactive,
COC(=O)N1CCC2(CC1)CN(C(=O)Nc1ccccc1)C2,inactive,
CCOC(=O)Nc1ccc2c(c1)N(C(=O)CCN1CCN(C)CC1)c1ccccc1S2,inactive,
O=C(O)CCSCc1ccccc1,,-5.23% [at 11.4 µM]
CCNc1ncc2nc(-c3ccccc3)c(=O)n(CCOC)c2n1,3.16 µM (active),
COC(=O)c1cc2n(n1)CCN(Cc1ccccc1F)C2=O,inactive,
COc1c(NC(C)=O)c2ccccc2c2ccccc12,,-0.0075% [at 11.4 µM]
C=CCC(C)(NCc1ccccc1)c1ccco1 (configuration not stated),3.98 µM (active),
COc1ccc(-n2c(=O)cnc3cnc(N4CCNCC4)nc32)cc1,inactive,
COc1ccccc1CNCc1cccs1,0.794 µM (active),
CN1CCN(c2ncc3nc(-c4cn(C)c5ccccc45)c(=O)n(CCc4ccccc4)c3n2)CC1,inactive,
O=C(O)c1cccnc1,,-0.65% [at 25.6 µM]
CN(Cc1cc(Cl)cc(Cl)c1O)Cc1c(O)ccc2ccccc12,1.26 µM (active),
N#Cc1cccc(-c2cc(NCc3cccnc3)ncn2)c1,inactive,
CN(C)CC(O)COc1ccc(C(C)(C)c2ccc(OCC(O)CN(C)C)cc2)cc1 (configuration not stated),inactive,
Clc1ccc(CSC2=NCCN2)cc1Cl,3.16 µM (active),
Cc1cc(C)c(S(=O)(=O)n2ccc(-c3ccc(OCCN(C)c4ccccn4)cc3)n2)c(C)c1,inactive,
CC(=O)[C@@H]1[C@@H]2C(=O)N(C3CCCCC3)C(=O)[C@@H]2C2c3ccccc3C=CN21 (some centres not stated),inactive,

SMILES,AC50,"activity, negative = inhibition"
O=C(N=NC(=O)c1ccc2c(O)n(C3CCCCC3)c(O)c2c1)c1cccnc1,inactive,
Cc1nc2c([nH]1)c(=O)n(C)c(=O)n2Cc1ccco1,inactive,
C[C@H]1C2=C3C(CC[C@H]4C(OCc5ccc(F)cc5C(F)(F)F)OC[C@](C)([C@@H]34)N(C(=O)OC(C)(C)C)C2)C(CO)C1CO (some centres not stated),inactive,
CC(C)n1c(=O)c2c(O)cc(=O)oc2c2ccccc21,inactive,
O=[N+]([O-])c1cccc(/C=N\Nc2ccc3ccccc3n2)c1O,3.16 µM (active),
CC(=O)NCCNc1ncnc2ccc(-c3c(C)noc3C)cc12,inactive,
O=C(O)C[C@H](Cc1ccccc1)C(=O)O,,6.15% [at 11.4 µM]
CC(C(=O)NC1CCCC1)N(C(=O)c1snc(C(N)=O)c1N)c1ccc2c(c1)OCCO2 (configuration not stated),14.1 µM (active),
CCCCN(C)Cc1c(C)[nH]c2ccc(Cl)cc2c1=O,3.16 µM (active),
CCOc1ccc(OCc2ccc(C(=O)N3CCc4ccccc4C3)o2)cc1,inactive,
CC1=C[N+](=O)c2ccccc2[N+]1=O,,22.3% [at 11.4 µM]
N=c1sc2ccccc2n1CCS (tested in a mixture with another compound),0.316 µM (active),
O=S(=O)(Nc1ccc(Cc2ccncc2)cc1)c1ccc(Cl)c(Cl)c1,1 µM (active),
COc1ccc(C2C(C#N)=C(N)N(Nc3ccccc3)C3=C2C(=O)CC(C)(C)C3)cc1C (configuration not stated),inactive,
CC1=C(C(=O)OCc2ccccc2)C(c2ccc(Cl)cc2)NC(=O)N1CCCCCC(=O)O (configuration not stated),inactive,
c1ccc(CNc2ncnc3ccc(-c4cccnc4)cc23)cc1,10 µM (active),
COc1ccc(C(=O)N2CCC3(CCCN(C(=O)Nc4cccc(C#N)c4)C3)CC2)cc1,inactive,
N[C@@H]1[C@@H]2[C@@H]3C[C@H]4N(CC[C@@]14C(=O)C(=O)O)CC3=CCO[C@@H]2CC(=O)O,,-4.74% [at 11.4 µM]
O=C(Oc1ccccc1)N1CCC[C@@]2(CCN(c3ncccn3)C2)C1,inactive,
O=C(NNC(=O)c1cccnc1)Nc1cccc2ccccc12,inactive,
